# Laboratory results from PMC7862700, “An all-to-all approach to the identification of sequence-specific readers for epigenetic DNA modifications on cytosine”.
# What was measured:
# Assay in all cases: DAPPL (digital affinity profiling via proximity ligation, sequencing); 10 mM Tris-HCl pH 7.5, 50 mM NaCl, 1 mM DTT, 4% glycerol, room temperature, 30 min; GST-TFs on glutathione beads, 16-mer random dsDNA library, 0.1% formaldehyde crosslink after washing; high values mean tight binding
# FLI1 = molecular target: T1, FLI1 (Homo sapiens, UniProt Q01543 1-452); settings: protein: recombinant; tags: N-terminal GST; dsDNA, one strand shown
# T1 sequence: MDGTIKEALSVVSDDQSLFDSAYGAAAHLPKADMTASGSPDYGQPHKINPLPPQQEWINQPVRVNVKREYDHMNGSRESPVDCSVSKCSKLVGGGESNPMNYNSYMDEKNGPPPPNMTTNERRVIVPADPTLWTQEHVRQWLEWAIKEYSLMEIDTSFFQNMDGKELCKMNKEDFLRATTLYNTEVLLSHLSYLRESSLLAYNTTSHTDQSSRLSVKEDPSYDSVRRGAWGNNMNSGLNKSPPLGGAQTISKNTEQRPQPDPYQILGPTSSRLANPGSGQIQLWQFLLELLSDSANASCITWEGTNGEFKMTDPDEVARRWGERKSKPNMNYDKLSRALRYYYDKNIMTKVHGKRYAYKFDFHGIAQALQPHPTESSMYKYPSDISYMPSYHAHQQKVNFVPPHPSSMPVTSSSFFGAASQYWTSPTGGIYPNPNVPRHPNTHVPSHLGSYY
# Outline: (§1)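 A tag-only sample was pooled with DNA-barcoded human transcription factors that had been expressed in yeast as GST fusions and captured on glutathione beads. The pools were incubated for 30 min at room temperature with 200 nmole of a random double-stranded 16-mer DNA library in Tris/NaCl/DTT/glycerol buffer, then washed, crosslinked with 0.1% formaldehyde, proximity-ligated (BsaI/T4 ligase, 1 h, 37 °C), PCR-amplified and sequenced on an Illumina NextSeq500. Binding signal is each hexamer's read frequency for a factor divided by its frequency for the tag-only sample.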
# ELK1 = molecular target: T2, ELK1 (Homo sapiens, UniProt P19419 1-428); settings: protein: recombinant; tags: N-terminal GST; dsDNA, one strand shown
# T2 sequence: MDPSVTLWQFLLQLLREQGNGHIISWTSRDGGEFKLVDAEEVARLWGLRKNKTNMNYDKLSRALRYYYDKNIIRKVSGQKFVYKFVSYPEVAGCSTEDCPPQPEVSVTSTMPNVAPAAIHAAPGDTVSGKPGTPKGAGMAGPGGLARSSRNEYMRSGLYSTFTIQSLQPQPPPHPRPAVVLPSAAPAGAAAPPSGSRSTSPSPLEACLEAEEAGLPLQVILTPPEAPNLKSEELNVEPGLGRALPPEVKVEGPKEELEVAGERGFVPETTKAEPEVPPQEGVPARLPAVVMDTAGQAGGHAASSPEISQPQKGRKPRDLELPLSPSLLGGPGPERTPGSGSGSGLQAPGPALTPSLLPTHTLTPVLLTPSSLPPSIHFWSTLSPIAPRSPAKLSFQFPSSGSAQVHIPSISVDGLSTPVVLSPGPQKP
# Outline: as §1
# GABPA = molecular target: T3, GABPA (Homo sapiens, UniProt Q06546 1-454); settings: protein: recombinant; tags: N-terminal GST; dsDNA, one strand shown
# T3 sequence: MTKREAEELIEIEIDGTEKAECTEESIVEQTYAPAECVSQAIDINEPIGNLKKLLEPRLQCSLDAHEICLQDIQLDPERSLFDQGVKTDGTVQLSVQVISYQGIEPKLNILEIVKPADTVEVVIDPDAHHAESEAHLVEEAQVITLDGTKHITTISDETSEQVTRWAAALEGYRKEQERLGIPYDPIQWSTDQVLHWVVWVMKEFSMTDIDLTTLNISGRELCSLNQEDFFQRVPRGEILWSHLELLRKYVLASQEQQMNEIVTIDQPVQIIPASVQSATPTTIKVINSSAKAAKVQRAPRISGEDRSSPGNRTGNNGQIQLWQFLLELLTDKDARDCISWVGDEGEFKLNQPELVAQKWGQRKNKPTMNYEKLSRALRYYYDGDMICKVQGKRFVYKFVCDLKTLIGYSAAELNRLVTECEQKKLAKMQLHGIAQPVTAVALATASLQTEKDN
# Outline: as §1
# ERG = molecular target: T4, ERG (Homo sapiens, UniProt P11308 1-479); settings: protein: recombinant; tags: N-terminal GST; dsDNA, one strand shown
# T4 sequence: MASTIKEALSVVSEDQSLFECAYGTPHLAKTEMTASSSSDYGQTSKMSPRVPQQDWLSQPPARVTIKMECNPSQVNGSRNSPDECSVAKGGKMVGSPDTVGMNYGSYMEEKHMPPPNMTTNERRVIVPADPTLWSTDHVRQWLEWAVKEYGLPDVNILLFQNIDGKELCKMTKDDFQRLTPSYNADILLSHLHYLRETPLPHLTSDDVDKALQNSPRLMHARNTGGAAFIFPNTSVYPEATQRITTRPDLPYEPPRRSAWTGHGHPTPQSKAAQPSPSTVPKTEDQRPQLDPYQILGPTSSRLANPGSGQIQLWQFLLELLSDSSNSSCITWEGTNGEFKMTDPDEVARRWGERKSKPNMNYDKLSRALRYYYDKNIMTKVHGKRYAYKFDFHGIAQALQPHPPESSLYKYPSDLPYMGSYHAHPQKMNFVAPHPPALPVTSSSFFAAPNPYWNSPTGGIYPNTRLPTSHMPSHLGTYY
# Outline: as §1
# ELF1 = ELF1 (Homo sapiens, UniProt P32519 1-619); settings: protein: recombinant; tags: N-terminal GST; dsDNA, one strand shown
# Chain of ELF1 (P32519 whole entry): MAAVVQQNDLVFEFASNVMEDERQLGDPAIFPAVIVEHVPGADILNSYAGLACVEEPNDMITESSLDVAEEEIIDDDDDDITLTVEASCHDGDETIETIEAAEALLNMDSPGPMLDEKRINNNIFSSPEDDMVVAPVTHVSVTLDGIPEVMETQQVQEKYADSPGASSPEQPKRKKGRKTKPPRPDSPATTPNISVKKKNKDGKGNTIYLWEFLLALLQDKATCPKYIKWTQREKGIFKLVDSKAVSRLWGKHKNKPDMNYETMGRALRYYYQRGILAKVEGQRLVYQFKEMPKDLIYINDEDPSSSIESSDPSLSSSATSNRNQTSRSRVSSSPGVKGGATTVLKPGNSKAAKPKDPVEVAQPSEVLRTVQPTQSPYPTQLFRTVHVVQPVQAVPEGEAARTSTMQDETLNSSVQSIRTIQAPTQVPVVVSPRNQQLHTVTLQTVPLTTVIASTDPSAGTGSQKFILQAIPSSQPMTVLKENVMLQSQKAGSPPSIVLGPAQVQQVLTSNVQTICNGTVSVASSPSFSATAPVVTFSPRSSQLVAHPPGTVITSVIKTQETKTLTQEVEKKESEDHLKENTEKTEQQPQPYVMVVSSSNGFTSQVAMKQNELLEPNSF
# Outline: as §1
# EHF = molecular target: T5, EHF (Homo sapiens, UniProt Q9NZC4 1-300); settings: protein: recombinant; tags: N-terminal GST; dsDNA, one strand shown
# T5 sequence: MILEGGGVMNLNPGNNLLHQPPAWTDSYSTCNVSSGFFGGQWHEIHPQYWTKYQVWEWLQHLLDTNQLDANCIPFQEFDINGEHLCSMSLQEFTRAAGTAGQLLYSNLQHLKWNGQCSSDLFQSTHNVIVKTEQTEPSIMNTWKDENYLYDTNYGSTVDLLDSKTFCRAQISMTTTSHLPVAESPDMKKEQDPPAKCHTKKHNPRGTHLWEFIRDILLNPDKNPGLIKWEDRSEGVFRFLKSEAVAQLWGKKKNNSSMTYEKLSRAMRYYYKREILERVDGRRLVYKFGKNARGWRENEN
# Outline: as §1
# SPI1 = SPI1 (Homo sapiens, UniProt P17947 1-270); settings: protein: recombinant; tags: N-terminal GST; dsDNA, one strand shown
# Outline: as §1
# SPIB = SPIB (Homo sapiens, UniProt Q01892 1-262); settings: protein: recombinant; tags: N-terminal GST; dsDNA, one strand shown
# Chain of SPIB (Q01892 whole entry): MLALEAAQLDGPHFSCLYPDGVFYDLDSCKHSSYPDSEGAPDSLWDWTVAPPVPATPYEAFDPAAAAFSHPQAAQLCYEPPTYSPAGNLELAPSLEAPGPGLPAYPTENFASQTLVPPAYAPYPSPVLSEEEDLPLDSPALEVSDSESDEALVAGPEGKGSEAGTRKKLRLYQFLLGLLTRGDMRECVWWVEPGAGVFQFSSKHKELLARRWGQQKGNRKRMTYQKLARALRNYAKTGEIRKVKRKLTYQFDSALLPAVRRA
# Outline: as §1
# ELK3 = molecular target: T6, ELK3 (Homo sapiens, UniProt P41970 1-407); settings: protein: recombinant; tags: N-terminal GST; dsDNA, one strand shown
# T6 sequence: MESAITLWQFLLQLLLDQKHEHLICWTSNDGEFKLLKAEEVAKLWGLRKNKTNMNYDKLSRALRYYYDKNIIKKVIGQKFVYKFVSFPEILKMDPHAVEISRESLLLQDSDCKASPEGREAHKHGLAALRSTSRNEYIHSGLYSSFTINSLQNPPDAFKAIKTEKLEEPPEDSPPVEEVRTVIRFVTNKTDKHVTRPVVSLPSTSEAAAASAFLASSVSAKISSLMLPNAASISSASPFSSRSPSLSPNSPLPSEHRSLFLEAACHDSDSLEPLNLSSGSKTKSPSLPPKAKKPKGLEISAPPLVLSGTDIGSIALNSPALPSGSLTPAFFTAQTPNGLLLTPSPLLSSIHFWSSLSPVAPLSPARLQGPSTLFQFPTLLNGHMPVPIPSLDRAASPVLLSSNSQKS
# Outline: as §1
# FEV = molecular target: T7, FEV (Homo sapiens, UniProt Q99581 1-238); settings: protein: recombinant; tags: N-terminal GST; dsDNA, one strand shown
# T7 sequence: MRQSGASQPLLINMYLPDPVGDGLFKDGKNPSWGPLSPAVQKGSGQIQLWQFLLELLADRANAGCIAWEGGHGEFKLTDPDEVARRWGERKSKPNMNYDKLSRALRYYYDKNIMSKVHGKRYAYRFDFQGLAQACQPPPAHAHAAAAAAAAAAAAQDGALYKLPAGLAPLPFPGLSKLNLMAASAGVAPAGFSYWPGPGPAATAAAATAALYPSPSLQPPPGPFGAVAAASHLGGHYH
# Outline: as §1
# ETV5 = ETV5 (Homo sapiens, UniProt P41161 1-510); settings: protein: recombinant; tags: N-terminal GST; dsDNA, one strand shown
# Chain of ETV5 (P41161 whole entry): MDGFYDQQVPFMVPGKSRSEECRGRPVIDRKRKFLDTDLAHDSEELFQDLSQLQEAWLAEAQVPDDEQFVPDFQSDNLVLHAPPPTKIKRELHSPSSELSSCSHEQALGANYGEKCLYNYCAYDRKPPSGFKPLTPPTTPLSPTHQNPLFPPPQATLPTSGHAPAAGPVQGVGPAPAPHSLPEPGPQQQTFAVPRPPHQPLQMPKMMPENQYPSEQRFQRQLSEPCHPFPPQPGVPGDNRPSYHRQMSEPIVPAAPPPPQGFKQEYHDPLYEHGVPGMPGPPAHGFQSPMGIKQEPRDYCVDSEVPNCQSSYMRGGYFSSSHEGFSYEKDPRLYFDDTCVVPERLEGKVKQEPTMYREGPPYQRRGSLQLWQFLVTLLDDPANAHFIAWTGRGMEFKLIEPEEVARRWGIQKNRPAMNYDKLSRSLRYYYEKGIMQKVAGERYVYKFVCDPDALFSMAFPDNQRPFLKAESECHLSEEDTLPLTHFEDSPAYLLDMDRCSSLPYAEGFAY
# Outline: as §1
# HSF1 = HSF1 (Homo sapiens, UniProt Q00613 1-529); settings: protein: recombinant; tags: N-terminal GST; chain copies: 3; dsDNA, one strand shown
# Chain of HSF1 (Q00613 whole entry): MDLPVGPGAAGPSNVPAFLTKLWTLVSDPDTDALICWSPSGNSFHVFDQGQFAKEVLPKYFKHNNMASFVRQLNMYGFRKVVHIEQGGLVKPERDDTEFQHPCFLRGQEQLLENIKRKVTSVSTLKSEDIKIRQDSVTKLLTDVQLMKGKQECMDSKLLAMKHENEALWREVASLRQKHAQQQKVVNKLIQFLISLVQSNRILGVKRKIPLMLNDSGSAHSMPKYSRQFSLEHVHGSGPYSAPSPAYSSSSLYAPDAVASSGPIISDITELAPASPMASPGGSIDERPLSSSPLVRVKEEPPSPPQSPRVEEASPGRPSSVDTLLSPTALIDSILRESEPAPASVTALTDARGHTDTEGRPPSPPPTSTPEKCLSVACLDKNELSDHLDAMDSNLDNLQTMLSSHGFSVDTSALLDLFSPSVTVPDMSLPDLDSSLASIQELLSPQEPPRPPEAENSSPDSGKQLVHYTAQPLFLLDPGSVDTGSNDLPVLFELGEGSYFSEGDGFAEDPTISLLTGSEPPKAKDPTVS
# Outline: as §1
# SPIC = molecular target: T8, SPIC (Homo sapiens, UniProt Q8N5J4 1-248); settings: protein: recombinant; tags: N-terminal GST; dsDNA, one strand shown
# T8 sequence: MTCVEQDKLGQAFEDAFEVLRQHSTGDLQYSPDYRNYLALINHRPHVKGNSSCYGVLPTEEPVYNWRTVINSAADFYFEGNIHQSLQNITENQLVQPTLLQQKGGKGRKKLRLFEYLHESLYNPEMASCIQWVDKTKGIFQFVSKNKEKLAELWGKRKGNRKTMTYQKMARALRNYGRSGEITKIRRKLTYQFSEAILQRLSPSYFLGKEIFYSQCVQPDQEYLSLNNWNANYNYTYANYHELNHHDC
# Outline: as §1
# ELF4 = ELF4 (Homo sapiens, UniProt Q99607 1-663); settings: protein: recombinant; tags: N-terminal GST; dsDNA, one strand shown
# Chain of ELF4 (Q99607 whole entry): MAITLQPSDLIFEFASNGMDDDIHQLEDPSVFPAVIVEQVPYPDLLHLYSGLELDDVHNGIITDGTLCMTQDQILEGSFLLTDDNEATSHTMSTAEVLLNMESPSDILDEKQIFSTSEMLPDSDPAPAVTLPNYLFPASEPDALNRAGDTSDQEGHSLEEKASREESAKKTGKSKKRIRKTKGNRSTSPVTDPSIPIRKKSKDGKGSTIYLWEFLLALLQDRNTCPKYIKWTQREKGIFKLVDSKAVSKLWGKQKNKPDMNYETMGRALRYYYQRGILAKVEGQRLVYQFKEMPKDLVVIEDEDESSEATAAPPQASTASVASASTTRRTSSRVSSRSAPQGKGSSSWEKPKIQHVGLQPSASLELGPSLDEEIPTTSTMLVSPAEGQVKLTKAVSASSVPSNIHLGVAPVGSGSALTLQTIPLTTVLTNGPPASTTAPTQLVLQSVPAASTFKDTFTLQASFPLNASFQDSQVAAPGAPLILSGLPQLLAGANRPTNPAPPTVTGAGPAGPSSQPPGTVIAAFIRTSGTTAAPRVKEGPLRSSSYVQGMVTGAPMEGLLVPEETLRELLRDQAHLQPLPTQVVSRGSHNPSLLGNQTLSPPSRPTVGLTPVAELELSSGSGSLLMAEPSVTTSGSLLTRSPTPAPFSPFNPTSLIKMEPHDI
# Outline: as §1
# ELK4 = molecular target: T9, ELK4 (Homo sapiens, UniProt P28324-2 1-405); settings: protein: recombinant; tags: N-terminal GST; dsDNA, one strand shown
# T9 sequence: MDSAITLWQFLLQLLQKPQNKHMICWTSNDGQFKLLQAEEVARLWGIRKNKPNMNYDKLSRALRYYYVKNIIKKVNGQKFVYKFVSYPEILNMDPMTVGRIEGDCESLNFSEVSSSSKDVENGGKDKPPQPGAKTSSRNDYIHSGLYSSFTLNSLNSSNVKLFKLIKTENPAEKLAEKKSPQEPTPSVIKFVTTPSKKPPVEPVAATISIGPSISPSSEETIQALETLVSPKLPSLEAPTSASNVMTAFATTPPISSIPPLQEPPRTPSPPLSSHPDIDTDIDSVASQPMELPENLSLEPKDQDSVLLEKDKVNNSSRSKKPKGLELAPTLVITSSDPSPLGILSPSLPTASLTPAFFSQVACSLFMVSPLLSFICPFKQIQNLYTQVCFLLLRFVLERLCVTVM
# Outline: as §1
# ETV2 = molecular target: T10, ETV2 (Homo sapiens, UniProt O00321 1-342); settings: protein: recombinant; tags: N-terminal GST; dsDNA, one strand shown
# T10 sequence: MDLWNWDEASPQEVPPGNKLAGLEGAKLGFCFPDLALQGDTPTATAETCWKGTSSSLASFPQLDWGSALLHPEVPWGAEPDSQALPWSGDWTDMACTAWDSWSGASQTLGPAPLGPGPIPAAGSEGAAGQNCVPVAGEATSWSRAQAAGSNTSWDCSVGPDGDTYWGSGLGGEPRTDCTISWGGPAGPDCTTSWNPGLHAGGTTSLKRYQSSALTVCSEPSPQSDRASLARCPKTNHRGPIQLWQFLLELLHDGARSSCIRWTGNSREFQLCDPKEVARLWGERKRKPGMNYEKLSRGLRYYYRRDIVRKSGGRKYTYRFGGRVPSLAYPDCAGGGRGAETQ
# Outline: as §1
# ELF3 = molecular target: T11, ELF3 (Homo sapiens, UniProt P78545 1-371); settings: protein: recombinant; tags: N-terminal GST; dsDNA, one strand shown
# T11 sequence: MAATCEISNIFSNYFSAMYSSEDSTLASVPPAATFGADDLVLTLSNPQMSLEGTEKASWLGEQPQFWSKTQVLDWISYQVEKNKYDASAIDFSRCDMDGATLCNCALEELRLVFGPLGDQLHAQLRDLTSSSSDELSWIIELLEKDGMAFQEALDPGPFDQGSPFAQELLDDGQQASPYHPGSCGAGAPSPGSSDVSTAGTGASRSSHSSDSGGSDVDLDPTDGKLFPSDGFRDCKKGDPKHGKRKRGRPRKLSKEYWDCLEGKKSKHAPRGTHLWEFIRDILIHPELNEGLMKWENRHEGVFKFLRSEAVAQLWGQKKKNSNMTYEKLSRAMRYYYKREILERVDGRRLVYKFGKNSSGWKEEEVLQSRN
# Outline: as §1
# CRX = CRX (Homo sapiens, UniProt O43186 1-299); settings: protein: recombinant; tags: N-terminal GST; dsDNA, one strand shown
# Chain of CRX (O43186 whole entry): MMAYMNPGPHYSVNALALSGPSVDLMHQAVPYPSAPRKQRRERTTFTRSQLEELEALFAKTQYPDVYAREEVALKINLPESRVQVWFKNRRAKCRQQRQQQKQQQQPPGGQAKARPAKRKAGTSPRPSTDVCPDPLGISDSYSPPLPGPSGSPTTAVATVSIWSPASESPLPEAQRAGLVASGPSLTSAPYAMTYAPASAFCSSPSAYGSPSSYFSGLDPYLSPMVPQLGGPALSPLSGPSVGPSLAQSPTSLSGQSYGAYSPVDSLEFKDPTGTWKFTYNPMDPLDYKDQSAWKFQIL
# Outline: as §1
# ETV1 = ETV1 (Homo sapiens, UniProt P50549 1-477); settings: protein: recombinant; tags: N-terminal GST; dsDNA, one strand shown
# Chain of ETV1 (P50549 whole entry): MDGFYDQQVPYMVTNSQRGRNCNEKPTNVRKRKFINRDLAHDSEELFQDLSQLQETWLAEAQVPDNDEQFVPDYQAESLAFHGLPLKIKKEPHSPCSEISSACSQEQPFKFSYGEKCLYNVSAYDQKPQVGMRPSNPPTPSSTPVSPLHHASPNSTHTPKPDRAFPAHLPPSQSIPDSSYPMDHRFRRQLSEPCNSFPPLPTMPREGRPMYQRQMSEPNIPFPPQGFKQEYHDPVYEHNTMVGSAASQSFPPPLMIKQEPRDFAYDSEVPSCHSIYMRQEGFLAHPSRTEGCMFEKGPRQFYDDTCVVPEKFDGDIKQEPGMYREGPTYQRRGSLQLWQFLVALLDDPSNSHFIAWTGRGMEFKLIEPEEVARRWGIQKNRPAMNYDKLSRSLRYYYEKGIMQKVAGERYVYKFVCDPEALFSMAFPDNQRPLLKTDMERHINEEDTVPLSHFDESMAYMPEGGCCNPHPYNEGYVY
# Outline: as §1
sequence,measurement,setting,value
CCCAAT,binding signal,FLI1,"1.23 fold enrichment (6-mer frequency, TF over GST control)"
same,binding signal,ELK1,"1.29 fold enrichment (6-mer frequency, TF over GST control)"
same,binding signal,GABPA,"1.35 fold enrichment (6-mer frequency, TF over GST control)"
same,binding signal,ERG,"1.24 fold enrichment (6-mer frequency, TF over GST control)"
same,binding signal,ELF1,"1.29 fold enrichment (6-mer frequency, TF over GST control)"
same,binding signal,EHF,"1.22 fold enrichment (6-mer frequency, TF over GST control)"
same,binding signal,SPI1,"1.28 fold enrichment (6-mer frequency, TF over GST control)"
same,binding signal,SPIB,"1.21 fold enrichment (6-mer frequency, TF over GST control)"
same,binding signal,ELK3,"1.22 fold enrichment (6-mer frequency, TF over GST control)"
same,binding signal,FEV,"1.27 fold enrichment (6-mer frequency, TF over GST control)"
same,binding signal,ETV5,"1.34 fold enrichment (6-mer frequency, TF over GST control)"
same,binding signal,HSF1,"1.1 fold enrichment (6-mer frequency, TF over GST control)"
same,binding signal,SPIC,"1.27 fold enrichment (6-mer frequency, TF over GST control)"
same,binding signal,ELF4,"1.32 fold enrichment (6-mer frequency, TF over GST control)"
same,binding signal,ELK4,"1.24 fold enrichment (6-mer frequency, TF over GST control)"
same,binding signal,ETV2,"1.3 fold enrichment (6-mer frequency, TF over GST control)"
same,binding signal,ELF3,"1.32 fold enrichment (6-mer frequency, TF over GST control)"
same,binding signal,CRX,"1.19 fold enrichment (6-mer frequency, TF over GST control)"
same,binding signal,ETV1,"1.19 fold enrichment (6-mer frequency, TF over GST control)"
